Env fusion inh = HIV envelope-mediated fusion inhibition; HeLa-JRFL Env/CEM21 cell fusion, luciferase; inhibition, % at 12.3 µM; actives 1.1% (n = 360,000);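 active = mean replicate inhibition score of at least 50 and every replicate individually at or above 50; inconclusive = only one of the two criteria met; inactive = mean below 50 and not all replicates reaching 50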
GSIS activator = GLuc luminescence reporter in INS-1E cells, primary screen for activators of glucose-dependent secretion of insulin; INS-1E GLuc reporter insulin secretion, 2-3 h; actives 0.61% (n = 370,000); activation, % at 16.6 µM; AID 743287;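 active = lowest replicate activation of at least 40%, so every replicate reaches that level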
C2C12 statin = suppressors of simvastatin-induced myotoxicity in C2C12 myotubes. ATP luminescence, 48 h; scaled: DMSO 0, geranylgeraniol control 100. rescue of ATP level, % at 7.49 µM. actives 0.78% (n = 330,000);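 active = mean ATP rescue above about 67%, or every replicate alone reaching that limit, limit read from the data, passing the limit was not always enough; inconclusive = no clear call, values can overlap the other calls; inactive = mean under the limit and some replicate under it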;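 also: myotubes were challenged with 10 µM simvastatin during compound exposure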
miR-122 sensor = inhibitors of miR-122 in Huh7 cells; actives 0.3% (n = 340,000); Huh7 miR-122 Renilla luciferase sensor, 48 h; neutral wells = 0, positive control = 100; activation (reporter increase), % at 12.5 µM; AID 602342;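 active = mean replicate activation score at least 90 and every replicate individually at or above 90; inconclusive = only one of the two criteria met; inactive = neither criterion met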;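 also: higher luciferase means less miR-122 activity so hits act as miR-122 inhibitors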
EWS-Fli inh = blocks EWS/Fli oncoprotein-driven transcription. AID 651661. actives 0.67% (n = 350,000). A673 NR0B1-luciferase reporter, viability-normalised. inhibition, % at 12.6 µM;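 active = mean inhibition of at least 50% after viability correction, with every replicate also passing that limit; inconclusive = mean reaches 50% but only one of two replicates passes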;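 also: firefly luciferase signal divided by Alamar Blue viability fluorescence both relative to DMSO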
PAX8 inh HTS = inhibitors of PAX8 transcriptional activity in RMG-I cells | RMG-I TPO-luciferase reporter, SteadyGlo, 24 h | inhibition, % at 12.6 µM | actives 1.2% (n = 360,000) | AID 652154;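 active = mean replicate inhibition at least 60% with every replicate also reaching 60%; inconclusive = only one of the two criteria is met; inactive = mean below 60% and not all replicates reaching 60%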;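 also: luciferase light reporting Pax8 driven TPO promoter activity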
Hits are given with their value; - = inactive; ? = inconclusive; . = not tested or not shown; ! = repeats disagree; [ ] = dose if it differs, or a comment. Compounds with a hit are over-represented: about 3.1% of the library has one in this group of screens.

SMILES | Env fusion inh | GSIS activator | C2C12 statin | miR-122 sensor | EWS-Fli inh | PAX8 inh HTS
CC1(Cc2ccc(C(F)(F)F)o2)C(=O)Nc2ccc(-c3cccc(C(F)(F)F)c3)cc21 (configuration not stated) | - | 173.4 | - | - | - | -
CCOc1ccccc1NC(=O)Cn1cnc2c(cnn2-c2ccc(C)c(C)c2)c1=O | . | - | 132 | - | . | .
COc1cc(CCC(=O)OCc2ccccc2C#N)cc(OC)c1OC | - | - | - | - | - | -
CCc1nnc(NC(=O)c2nc(S(=O)(=O)Cc3ccccc3)ncc2Cl)s1 | - | - | - | - | . | -
C[C@@H]1CN([C@H](C)CO)S(=O)(=O)c2ccc(C#Cc3ccccc3)cc2O[C@H]1CN(C)C(=O)c1ccccn1 | - | - | - | - | - | -
O=C(Nc1cc(Cl)ccc1-n1cncn1)c1ccc([N+](=O)[O-])o1 | - | - | . | . | - | 63
CCN(CC)CC#CCC(C)(c1ccccc1)c1ccccc1 | 65.3 | - | - | - | . | .
C[C@H]1CN([C@@H](C)CO)C(=O)c2cccc(NC(=O)c3cnccn3)c2O[C@H]1CN(C)Cc1ccc(C(F)(F)F)cc1 | - | - | - | - | - | -
COC(=O)N(C)C[C@@H]1OCc2ccccc2-c2c(n(C)c3ccccc23)C(=O)N([C@H](C)CO)C[C@@H]1C | 66! | - | - | - | - | -
CCC(=O)N1C[C@@H](O)COC[C@H]2O[C@H](CC(=O)NCc3ccccc3Cl)CC[C@@H]21 | . | - | - | - | . | .
CCCCCC[N+](C)(C)CCSSCC[N+](C)(C)CCCCCC | - | - | - | - | - | -
COc1cccc(C(=O)Nc2ccccc2C(=O)N2CCCC2)c1 | - | . | 99.8 | - | . | -
C[C@@H]1CN([C@@H](C)CO)C(=O)c2cc(NC(=O)Nc3cccc4ccccc34)ccc2O[C@@H](C)CCCCO[C@H]1CN(C)C(=O)c1ccccc1 | 61[16.7 µM] | - | - | - | - | -
O=S(=O)(N[C@H]1CC[C@H](CCn2cc(C3CC3)nn2)O[C@H]1CO)c1ccc(Cl)cc1 | - | - | - | . | - | -
C[C@@H]1CN([C@H](C)CO)C(=O)c2ccccc2-c2ccccc2CO[C@@H]1CN(C)Cc1ccccc1C(F)(F)F | . | - | . | . | - | 75
COc1ccccc1NC(=O)N(C)C[C@@H]1OCc2ccccc2-c2c(n(C)c3ccccc23)C(=O)N([C@H](C)CO)C[C@@H]1C | 67 | - | - | - | - | -
Cc1ccccc1-c1ccc([C@H]2[C@H]3CN(CC4CCOCC4)CCCCN3[C@H]2CO)cc1 | . | - | . | - | - | -
O=C(c1ccc(Cl)c(Cl)c1)N1CCC(=O)N([C@H](COCc2cccc(C(F)(F)F)c2)Cc2ccccc2)CC1 | 92.5 | - | . | . | - | -
CCC(=O)N1[C@H](C#N)[C@H](c2ccccc2-c2cccc(C)c2)[C@H]1CO | . | - | . | . | - | -
CC=Cc1ccc2n(c1=O)C[C@H]1[C@H](CO)[C@@H](C(=O)NC3CCC3)N(CC)[C@@H]21 (mixture of isomers) | . | - | - | - | - | 86.9
CCCCCCN(C(=O)CCCCCN1C(=O)NC(c2ccc(-c3ccccc3)cc2)C(C(=O)OCc2ccccc2)=C1C)C(C)C(=O)NCCCC (configuration not stated) | ? | - | . | . | - | 75
COc1ccc(-n2c(=S)[nH]c3cc(C(=O)Nc4cccc(C)c4)ccc3c2=O)cc1 | . | - | . | . | - | -
CCc1ccc(OCC(=O)NC(=S)Nc2ccc(F)cc2)c(Br)c1 | . | 59 | - | - | . | .
COc1ccccc1-c1ccc2c(c1)C(C)(Cc1ccccc1C#N)C(=O)N2 (configuration not stated) | 63 | - | - | - | - | -
CC(Cl)=CCn1c(NCCc2ccccc2)nc2c1c(=O)n(C)c(=O)n2C | 94 | - | - | - | - | -
SMILES | Env fusion inh | GSIS activator | C2C12 statin | miR-122 sensor | EWS-Fli inh | PAX8 inh HTS
COc1ccc(C#Cc2ccc3c(c2)[C@H]2[C@H](CCN2C(=O)CC2CC2)[C@H](CO)N3)cc1 | . | - | - | - | - | -
CC(C)(C)c1ccc(C(=O)N2CCCCCC2=O)cc1 | 91 | . | - | - | . | -
C[C@@H]1CCCCO[C@H](CN(C)C(=O)c2ccncc2)[C@H](C)CN([C@H](C)CO)C(=O)c2cc(NS(=O)(=O)c3ccccc3)ccc2O1 | - | - | . | - | - | -
Cc1noc(C)c1S(=O)(=O)Nc1cccc2c1O[C@H](CN(C)CC1CC1)[C@H](C)CN([C@H](C)CO)C2=O | - | - | - | - | - | .
Cc1ccc(-c2ccc(C3[C@H]4CNC[C@@H]3N4C(=O)Nc3ccc(F)cc3)cc2)cc1 (some centres not stated) | . | - | . | . | 62.0! | -
C[C@H]1CN([C@@H](C)CO)C(=O)Cc2cc(NC(=O)CCCN(C)C)ccc2O[C@@H]1CN(C)S(=O)(=O)c1cn(C)cn1 | - | - | - | - | - | -
O=C(NCc1ccccc1)C1(C(F)(F)F)C/C(=C/CCO)CCCO1 (configuration not stated) | - | - | - | . | - | -
CCn1c(Cc2ccccc2)n[nH]c1=S | - | . | - | - | - | -
Cc1onc(-c2ccccc2)c1C(=O)Nc1sc2c(c1C#N)CCC2 | 67 | - | - | - | . | .
C[C@@H]1CCCCO[C@@H](CN(C)S(=O)(=O)c2ccc(F)cc2)[C@H](C)CN([C@@H](C)CO)C(=O)c2cc(NC(=O)c3ccncc3)ccc2O1 | - | - | . | - | - | .
CCCCC1Cc2[nH]c(=S)[nH]c(=O)c2C(C(C)C)O1 (configuration not stated) | - | 42 | . | . | - | -
Cc1ccc(S(=O)(=O)N(C)C[C@H]2OCCCC[C@@H](C)Oc3ccc(NC(=O)Nc4ccc(C(F)(F)F)cc4)cc3C(=O)N([C@H](C)CO)C[C@@H]2C)cc1 | - | - | . | - | - | -
O=S(=O)(c1ccccc1Cl)N1CCCC1c1nc(-c2ccc(Cl)cc2)no1 (configuration not stated) | 82 | . | . | - | . | -
Cc1noc(C)c1NC(=O)Nc1ccc2c(c1)C(=O)N([C@H](C)CO)C[C@H](C)[C@@H](CN(C)S(=O)(=O)c1c(C)noc1C)OCCCC[C@@H](C)O2 | - | - | - | - | - | -
COc1ccc(S(=O)(=O)/N=C2/C=CC(=O)C(C)=C2C)cc1 | . | . | - | - | . | .
C[C@H](CO)N1C[C@H](C)[C@H](CN(C)Cc2ccc(C(F)(F)F)cc2)OCCCC[C@H](C)Oc2ccc(NS(C)(=O)=O)cc2C1=O | - | - | . | - | - | -
COC(=O)C1=C(C)N(Cc2cccc(C(F)(F)F)c2)C(=NCc2ccc(OC)cc2)NC1c1cccc(C(F)(F)F)c1 (configuration not stated) | - | . | . | . | - | 77
O=S(=O)(Nc1cccc(-c2ccc3nncn3n2)c1)c1ccccc1F | - | - | . | . | - | -
COc1ccc(S(=O)(=O)N(C)C[C@@H]2OCCCC[C@H](C)Oc3ccc(NS(=O)(=O)c4ccc(Cl)cc4)cc3C(=O)N([C@@H](C)CO)C[C@@H]2C)cc1 | . | - | . | . | - | 64
O=C(Nc1ccc2c(c1)[C@@H]1C[C@@H](CC(=O)N3CCCCC3)O[C@H](CO)[C@@H]1O2)C1CCC1 | - | - | - | - | - | -
CN(C)Cc1ccccc1CNC(=O)c1cccc(S(=O)(=O)Nc2ccc3c(c2)OCO3)c1 | - | - | - | 116.8 | - | -

Assay outcomes as filed in PubChem.
